Screening data deposited in PubChem BioAssay by National Center for Advancing Translational Sciences (NCATS).
NPC1 prom act: NPC1 promoter activation | 320,000 compounds, 2.4% hits | Huh7 NPC1 promoter luciferase reporter, 24 h | Potency, µM (highest dose often 9.22 µM), for the others: at the highest dose activation, actives largely listed as activators; note: % of control where 0% means no effect; nearly all actives have a fitted effect of over 60% in size
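Huh7 cells stably carrying NPC1 promoter–luciferase, plated in Opti-MEM with 10% FBS for 2 h, were exposed to compound in DMSO for 24 h at 37 °C; luciferase reagent was added for 10 min and luminescence read.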
SMN2 splice up: SMN2 splice variant enhancement. HEK293 SMN2-luciferase splicing reporter, luminescence, 30-36 h. Potency, µM (doses to about 46.1 µM), for inactives: at the top dose activity change, positive = activation, actives largely listed as activators. 210,000 compounds, 2.8% hits; note: % of control where 0% means no effect; nearly all actives have a fitted effect of over 55% in size
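HEK293 cells carry an SMN2 minigene-luciferase reporter in which exon 7 inclusion puts luciferase in frame. Cells were seeded at 2000 cells/well, attached for 10-12 hours, then exposed to compounds for 30-36 hours at 37C before ONE-Glo luminescence.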
Rab9 prom act: activates the Rab9 promoter | Huh7 Rab9 promoter-luciferase reporter, luminescence, 24 h | Potency, µM (top dose mostly 9.22 µM), for inactives: top-dose activation, negative = inhibition, usual class: activators | 320,000 compounds, 2.8% hits; note: % of control where 0% means no effect; nearly all actives have a fitted effect of over 60% in size
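Steps: seed 1500 Huh7 Rab9-luc cells per well, rest 2 h at 37 °C; add compound in DMSO; incubate 24 h; add luciferase reagent, 10 min ambient; read luminescence.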
ELG1 repair inh: inhibitors of ELG1-dependent DNA repair in HEK293T cells. HEK293T ELG1-luciferase reporter, luminescence, 16 h; DNA damage induced by 5-fluorouridine. Potency, µM (highest dose often 46.1 µM), without a hit: at the top dose activity change, negative = inhibition, most hits filed as inhibitors. 330,000 compounds, 2.3% hits. AID 504467; note: % is set by controls: 0 for no effect and ±100 for the full control effect; nearly all actives have a fitted effect of over 55% in size
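Cells (2,000 per well) received 5-fluorouridine plus test compound or DMSO and were incubated 16 hr at 37 °C, 5% CO2. Luciferase activity was read by luminescence 30 min after ONE-Glo addition; signal suppression marked inhibition of damage-induced ELG1 function.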
FLuc modulator: firefly luciferase modulation, counter-screen for miR-21 project | purified FLuc, Km substrates, luminescence inhibition | 360,000 compounds, 6.9% hits | Potency, µM (titrated, usually from 57.5 µM), for the others: at the highest dose activity change, negative = inhibition, usual class: inhibitors | P08659 | AID 588342;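 note: plate controls were vehicle for no effect and reference inhibitor for full effect; nearly all actives have a fitted effect of over 55% in size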
Target sequence (P08659 whole entry, looked up): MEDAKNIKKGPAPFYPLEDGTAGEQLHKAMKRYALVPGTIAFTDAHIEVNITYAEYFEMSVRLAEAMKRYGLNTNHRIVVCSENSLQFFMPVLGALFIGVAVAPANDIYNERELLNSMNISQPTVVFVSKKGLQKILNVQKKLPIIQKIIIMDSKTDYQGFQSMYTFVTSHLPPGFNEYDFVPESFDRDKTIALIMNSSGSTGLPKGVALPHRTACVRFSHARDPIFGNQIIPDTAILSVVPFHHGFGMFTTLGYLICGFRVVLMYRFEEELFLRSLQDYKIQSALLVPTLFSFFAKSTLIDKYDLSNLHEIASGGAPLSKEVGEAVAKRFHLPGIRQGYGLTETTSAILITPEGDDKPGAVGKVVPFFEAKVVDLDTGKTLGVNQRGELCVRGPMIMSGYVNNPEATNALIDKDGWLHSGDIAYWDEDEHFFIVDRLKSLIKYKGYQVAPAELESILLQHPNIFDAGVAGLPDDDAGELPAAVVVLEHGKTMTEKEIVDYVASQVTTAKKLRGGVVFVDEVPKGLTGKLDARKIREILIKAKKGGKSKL
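Purified P. pyralis luciferase (10nM final) with 10uM D-luciferin and 10uM ATP (Km levels) in 50mM Tris acetate pH 7.5, 10mM Mg acetate, 0.01% Tween-20, 0.05% BSA; qHTS 6-point titration, ~60 µM downward; luminescence read.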
ELG1 genotoxic: genotoxicity induction in ELG1-luciferase HEK293T cells | HEK293T ELG1-luciferase reporter, luminescence, 16 h | AID 504466 | 330,000 compounds, 1.3% hits | Potency, µM (top dose mostly 46 µM), for inactives: at the top dose activity change, positive = activation, actives largely listed as activators; note: % of control where 0% means no effect; nearly all actives have a fitted effect of over 60% in size
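Cells (2,000/well) expressing the ELG1-luciferase fusion are dosed by pin tool and kept 16 hr at 37 °C, 5% CO2. Signal comes from ONE-Glo luciferase reagent after 30 min at room temperature.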
The depositor's hits bear a star; ? = inconclusive; . = no result given; [ ] = another dose, or the depositor's remark. In the library only some 9.3% were active in any assay of this set; here they are far more common. Calls come from the whole dose curve; as a rule, active = well fitted curve in the direction sought with a large enough effect; inconclusive = small, poorly fitted or top-dose-only effect, or another doubt; inactive = no such curve, though single readings can be large; an effect the other way counts as inactive or inconclusive. Potency is the fitted concentration of half-maximal effect.

SMILES | NPC1 prom act | SMN2 splice up | Rab9 prom act | ELG1 repair inh | FLuc modulator | ELG1 genotoxic
C=CCN1C(=O)/C(=C\C(C)=C\c2ccccc2)SC1=S | 13.9% | . | 1.4% | ? | 8.49µM* | ?
O=c1[nH]c(CN2CCN(c3ccccc3)CC2)nc2scc(-c3ccccc3)c12 | -10.2% | ? | -7.0% | -17.1% | -2.0% | -11.1%
Cc1cccc(NC(=O)c2ccc3c(c2)OCCO3)c1 | 0.891µM* | . | 0.631µM* | ? | 0.757µM* | ?
CC1CCCN(C(=O)c2ccc(NS(=O)(=O)c3ccc4[nH]c(=O)[nH]c4c3)cc2)C1 (configuration not stated) | -1.6% | . | -8.0% | 0.1% | -1.1% | 2.5%
COc1ccc2c(C)cc(Sc3nnnn3-c3ccccc3)nc2c1 | 0.4% | -11.2% | -8.6% | 25.9µM* | 1.5% | -3.7%
O=C(Nc1ccc(F)cc1)c1ccc2nsnc2c1 | ? | . | ? | ? | 13.5µM* | 8.9%
COc1cc2c(cc1OC)CN(C(=O)Nc1ccccc1Cl)CC2 | -3.8% | . | -2.1% | -5.9% | ? | -3.8%
CCCc1nc2ccccc2c(=O)n1/N=C/c1ccc(O)cc1O | -15.9% | -22.0% | 1.1% | ? | -0.3% | -9.8%
Cc1cccc(-c2nnc(SCC(=O)N3CCCCC3)o2)c1 | . | 4.47µM* | . | . | ? | .
O=S(=O)(Nc1ccncc1)c1ccc(Cl)c(Cl)c1 | 2.3% | . | 13.9% | 6.3% | -7.4% | -2.0%
COc1cccc(OCc2nc3ccccc3[nH]2)c1 | 3.16µM* | 12.6µM* | 3.55µM* | ? | 6.75µM* | ?
CCOC(=O)c1cc(-c2ccc(OC)cc2)nn1Cc1ccccc1 | . | 19.6% | . | . | 7.57µM* | .
C#CCn1c(/C=C/c2ccc(Cl)cc2)nc2ccccc21 | . | 2.51µM* | . | . | 0.19µM* | .
O=C(Nc1ccc(Br)cc1)c1cc(-c2cccs2)on1 | -3.7% | . | -2.8% | -9.2% | -17.8% | ?
CC(C)OC(=O)c1sc2nc(-c3ccccc3)ccc2c1N | 0.316µM* | -31.1% | 0.447µM* | ? | 0.301µM* | ?
CCc1ccc(C2NC(=O)c3[nH]nc(-c4cccc(OC)c4)c32)cc1 (configuration not stated) | . | 2.8% | . | . | -11.7% | .
O=c1[nH]c2ccccc2nc1/C=C/c1ccccc1 | 3.98µM* | . | 1.78µM* | ? | 1.9µM* | ?
CC(=O)Nc1ccc2nc(-c3ccncc3)[nH]c2c1 | 4.4% | 8.0% | -0.3% | ? | -19.2% | 13.3%
COc1ccc(/C=N/Nc2nc(C)c([N+](=O)[O-])c(N(C)c3ccccc3)n2)cc1OC | -2.0% | -18.4% | -0.9% | 17.7% | -2.8% | -2.2%
COc1cccc(/C=N/NC(=O)CNC(=O)c2ccc3c(c2)OCCO3)c1O | -2.6% | -14.8% | -5.9% | ? | -16.3% | 2.2%
Cc1ccccc1NC(=O)Cn1c(=O)n(CCC(=O)N2CCc3ccccc3C2)c(=O)c2ccccc21 | . | -0.9% | . | . | -8.4% | .
NC(=O)COc1ccc(C(=O)/C=C2/C(=O)Nc3ccccc32)cc1 | 2.9% | . | -4.9% | -2.9% | 10.7µM* | 15.0%
O=C(Nc1cccc(C(=O)OCc2cc(=O)n3c4c(sc3n2)CCCC4)c1)c1ccccc1 | . | . | . | . | 2.39µM* | .
Cc1ccc(CS(=O)Cc2ccc(C(=O)NCc3ccc(OC(C)C)cc3)o2)cc1 (configuration not stated) | -1.8% | . | 0.4% | 7.3µM* | -4.5% | -9.2%
CCOc1ccccc1N(C)S(=O)(=O)c1ccc2c(c1)CCN2C(=O)CCC(=O)O | 1.7% | . | -7.0% | -3.9% | 0.0% | -4.9%
SMILES | NPC1 prom act | SMN2 splice up | Rab9 prom act | ELG1 repair inh | FLuc modulator | ELG1 genotoxic
CC(Oc1ccccc1)C(=O)N=Nc1c(O)[nH]c2ccc(Br)cc12 (configuration not stated) | -9.5% | 18.6% | 0.4% | ? | 3.9% | -9.9%
COc1ccc(OC)c(NC(=O)C(=O)NNC(=O)c2cccs2)c1 | -2.6% | 5.3% | 0.0% | ? | -3.4% | -0.1%
c1ccc(CNc2nc3ccccc3[nH]2)cc1 | 15.2% | ? | ? | ? | 6.75µM* | ?
CCn1c(=O)c(=O)n(CC)c2cc(N3CCCCC3)c(NC(=O)c3ccc(OC)c(OC)c3)cc21 | . | 2.8% | . | . | 3.5% | .
CN=c1scc(-c2ccc(Br)cc2)n1C | 1.1% | -5.3% | -4.9% | -1.8% | -17.2% | 0.8%
Cc1ccc(N(C)S(=O)(=O)c2cccc(C(=O)OCC(=O)N3CCCC(C)C3)c2)cc1 (configuration not stated) | -4.2% | . | -1.4% | ? | . | -0.1%
O=S(=O)(NC1CCc2ccccc21)c1ccc(S(=O)(=O)N2CCCC2)cc1 (configuration not stated) | -0.5% | -32.5% | -1.8% | 25.9µM* | 3.5% | -17.5%
COc1ccc(NC(=O)Nc2nnc(SCC(=O)Nc3cccc(C)c3C)s2)cc1 | . | . | . | . | 0.601µM* | .
N/C(=N\OC(=O)c1cccc(Cn2cc(C(F)(F)F)ccc2=O)c1)c1ccc(Cl)cc1 | 21.7% | . | 1.3% | -14.3% | 15.1µM* | -3.7%
Cc1c(-c2ccc(Cl)cc2)c(=O)oc2ccc(OC(=O)N3CCOCC3)cc12 | . | . | . | . | -6.8% | .
COc1ccc(NC(=O)OC(C)C)cc1 | 2µM* | 11.2µM* | 2.24µM* | ? | 12µM* | ?
COc1ccc(-c2cc(C(=O)N3CCCC3)c3ccccc3n2)cc1 | 28.8% | . | ? | ? | 4.26µM* | 5.0%[9.26 µM]
CCOc1ccc(N(C(C)C(=O)NCCSc2ccc(Cl)cc2)S(C)(=O)=O)cc1 (configuration not stated) | . | -29.2% | . | . | -13.7% | .
COC(=O)c1cc(=O)n2c(sc3ccccc32)c1C#N | 2.4% | . | 1.9% | 5.9% | 1.4% | 1.2%
Cn1c(=O)c2c(nc(NCCc3ccccc3)n2Cc2ccc(F)cc2)n(C)c1=O | -9.2% | -4.2% | -19.8% | 11.6µM* | 4.3% | -17.7%
O=C(Cn1ccn(-c2cccc(Cl)c2)c(=O)c1=O)c1ccc(F)cc1 | . | . | . | . | -16.8% | .
O=C(N/N=C/c1ccc(Br)s1)c1ccc([N+](=O)[O-])cc1 | -22.3% | -28.8% | -25.1% | 5.8µM* | -2.4% | -6.6%
Cc1ccc2[nH]c3c(=O)n(CCC4=CCCCC4)cnc3c2c1 | 23.5% | -3.2% | 17.4% | 16.8% | -1.5% | 4.8%
O=C(N/N=C/c1ccco1)c1cc2ccccc2o1 | 15.4% | . | 19.0% | 24.9% | 16.9µM* | 11.5%
CC(C)CNS(=O)(=O)c1ccc(CCC(=O)N2CCN(Cc3ccc4c(c3)OCO4)CC2)cc1 | -5.3% | -61.6% | -13.0% | 9.2µM* | -1.6% | -7.3%
COc1ccc(/C=C2\SC(=Nc3ccccc3)NC2=O)cc1 | -4.9% | . | 4.4% | -17.0% | 7.57µM* | 7.4%
